# Screening data deposited in PubChem BioAssay by National Center for Advancing Translational Sciences (NCATS).
# Sampled rows, rich in hits. Any-hit rate of the full collection: about 11%.
# HPGD inh – blocks human HPGD enzyme activity | 150,000 compounds, 4.3% hits | P15428 | purified HPGD, NADH fluorescence kinetic, PGE2 substrate | Potency, µM, without a hit: top-dose activity change, negative = inhibition, most hits filed as inhibitors; active = well fitted inhibition curve with a large enough effect, not every such curve was filed as active; inconclusive = small, poorly fitted or top-dose-only effect, or another doubt; inactive = no such curve, though single readings can be large or run the other way; note: potency is the fitted concentration of half-maximal effect; % is set by controls: 0 for no effect and ±100 for the full control effect
#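 20 nM HPGD preincubated 15 min at room temperature with compound in 50 mM Tris-HCl pH 8, 0.01% Tween 20. Started with 1 mM NAD+ and 30 uM prostaglandin E2; NADH fluorescence (360/450 nm) read 5 times over 30-s intervals, last minus first.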
# HTT ATP protect – protects HTT-Q103 PC12 cells, measured by ATP | Potency, µM (doses to about 56.4 µM), for inactives: cytoprotection (ATP increase), actives largely listed as activators | 230,000 compounds, 0.14% hits | PC12 HTT-Q103 induced, cytoprotection, ATP luminescence, 40 h; note: potency is the fitted concentration of half-maximal effect; % of control where 0% means no effect; nearly all actives have a fitted effect of over 45% in size
#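 Cells were plated at 1500 per well in phenol red-free DMEM with 5% equine and 5% calf serum. Tebufenozide (100 nM final) and compounds were added, then ATPlite reagent, and luminescence was read.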
# ALDH1A1 inh – blocks purified human ALDH1A1 activity. P00352. Purified ALDH1A1, NADH fluorescence, propionaldehyde substrate. Potency, µM (highest dose often 75.3 µM), for the others: at the highest dose activity, negative = inhibition, actives largely listed as inhibitors. 220,000 compounds, 7.3% hits. AID 1030; active = well fitted inhibition curve with a large enough effect, not every such curve was filed as active; inconclusive = small, poorly fitted or top-dose-only effect, or another doubt; inactive = no such curve, though single readings can be large or run the other way;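 note: potency is the fitted concentration of half-maximal effect; plate controls were no enzyme wells and a reference inhibitor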
# Target sequence (P00352 whole entry, looked up): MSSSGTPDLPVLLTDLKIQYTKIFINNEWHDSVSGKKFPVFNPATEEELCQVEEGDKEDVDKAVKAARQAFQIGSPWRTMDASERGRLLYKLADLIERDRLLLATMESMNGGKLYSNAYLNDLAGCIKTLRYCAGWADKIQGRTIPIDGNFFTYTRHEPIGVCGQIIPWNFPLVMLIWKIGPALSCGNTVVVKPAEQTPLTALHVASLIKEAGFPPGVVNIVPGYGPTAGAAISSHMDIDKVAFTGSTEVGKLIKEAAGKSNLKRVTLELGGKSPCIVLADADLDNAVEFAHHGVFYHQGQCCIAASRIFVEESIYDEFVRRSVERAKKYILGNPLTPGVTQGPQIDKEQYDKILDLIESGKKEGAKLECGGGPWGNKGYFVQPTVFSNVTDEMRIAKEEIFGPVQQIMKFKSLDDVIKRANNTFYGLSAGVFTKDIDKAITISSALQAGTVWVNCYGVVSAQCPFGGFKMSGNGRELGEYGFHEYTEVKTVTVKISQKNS
# HttQ103 aggreg – reduces HttQ103-GFP aggregates in PC12 cells; PC12 HttQ103-GFP aggregates, Acumen cytometry, 40 h; Potency, µM (titrated, usually from 46.1 µM), for the others: at the top dose activity change, negative = inhibition, actives largely listed as inhibitors; 220,000 compounds, 1.1% hits; note: potency is the fitted concentration of half-maximal effect; % is set by controls: 0 for no effect and ±100 for the full control effect; nearly all actives have a fitted effect of over 60% in size
#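 Compounds (qHTS titration) were added to PC12 cells expressing an ecdysone-driven HTT exon 1 Q103–GFP fusion after induction with 100 nM tebufenozide. Aggregate formation was measured as GFP objects in cell lysates.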
# PNC assembly inh – blocks assembly of the perinucleolar compartment; PC3M PTB-GFP, PNC prevalence imaging, 16 h; hits give low values; activity change (PNC), negative = inhibition, % at 10 µM; 140,000 compounds, 3.1% hits;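 active = readout at or below -70, meaning at least 70% loss of cells showing the perinucleolar compartment, a nuclear body marking cancer cells; inconclusive = readout between -30 and a set limit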;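 note: plate controls were DMSO wells for no effect and camptothecin positive control wells for full effect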
#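 Read-out is percentage of cells bearing a perinucleolar compartment, from automated 20x imaging of fixed, Hoechst-stained PC3M PTB-GFP cells. Cells were seeded 4 h, then exposed 16 h to compound (23 nl of library stock) in duplicate plates.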
# CBFb-RUNX1 inh – blocks binding between human CBF-beta and RUNX1 | AlphaScreen CBFb-His/RUNX1-biotin binding, biochemical | Potency, µM (highest dose often 59.8 µM), inactives show top-dose activity, negative = inhibition, most hits filed as inhibitors | 230,000 tested, under 10 active | AID 1477; note: % of control where 0% means no effect
#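 Inhibition was taken as any reduction in AlphaScreen signal from the CBF-beta–RUNX1 pair (His and biotin tags, 30 nM each), measured after compound (15 min) and bead (90 min) incubations at room temperature.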
# The depositor's hits bear a star; ? = inconclusive; . = no result given; [ ] = remark or other dose. Unless noted, calls come from the whole dose curve; as a rule, active = well fitted curve in the direction sought with a large enough effect; inconclusive = small, poorly fitted or top-dose-only effect, or another doubt; inactive = no such curve, though single readings can be large; an effect the other way counts as inactive or inconclusive.
SMILES,HPGD inh,HTT ATP protect,ALDH1A1 inh,HttQ103 aggreg,PNC assembly inh,CBFb-RUNX1 inh
Cc1nc(N2CCC3(CC2)OCCO3)c2nnn(Cc3ccccc3F)c2n1,-25%,-28%[10 µM],?,-5%,28,-1%
COc1cc2c(cc1OC)CN(CCC(=O)c1ccc(Br)cc1)CC2,.,-6%,0.2µM*,6%,.,10%
COC(=O)c1ccc(C(NC(=O)OCc2ccccc2)/C(C)=C/[C@@H](C)C(=O)N2CCN(C)CC2)cc1 (some centres not stated),-10%,10%,?,.,.,-2%
Nn1c(SCC(=O)NC2CCCc3ccccc32)nnc1-c1ccc(Cl)cc1Cl (configuration not stated),.,-7%[10 µM],-7%,16%,-20,-13%
CCC(C)(C)NC(=O)CN(C(=O)CNS(=O)(=O)c1ccc(C)cc1)c1ccc2c(c1)OCCO2,-9%,-22%,?,28%,?,2%
COc1ccc(-c2csc3nc(C)nc(N4CCN(c5ccc(C(C)=O)cc5)CC4)c23)cc1OC,.,-12%,-3%,?,.,-21%
CCOc1ccc(N2C(=O)CC(Sc3ccccc3C(=O)O)C2=O)c([N+](=O)[O-])c1 (configuration not stated),.,.,1µM*,17%,.,-9%
CCOC(=O)C1=C(C)NC(=S)N(C(C)=O)C1c1ccccc1 (configuration not stated),-19%,-10%[10 µM],25µM*,-4%,?,5%
O=C(CCC(=O)OCC(=O)c1ccc(-c2ccccc2)cc1)Nc1cccc2cccnc12,-20%,4%,4%,5%,-18,7%
CCOc1ccccc1N(CC(=O)NC(C)(C)C)C(=O)Cn1nnc(-c2ccc(C)o2)n1,-6%,-21%,?,3%,-24,-4%
COC(=O)[C@@]1(Cc2ccc(OC)cc2)[C@H]2c3cc(C(=O)N4CCCC4)n(CCN4CNCC4=O)c3C[C@H]2CN1C(=O)c1ccccc1,-6%,?,-4%,.,.,28%
COCCCn1c2nc3ccccc3nc2c2c(=O)n(-c3ccccc3OC)c(C)nc21,?,4%[10 µM],-8%,13%,-100*,-1%
COc1ccc(-c2nc(S(=O)(=O)c3ccccc3)c(N3CCOCC3)o2)cc1,-10%,-4%[10 µM],22µM*,1%,5,-7%
Cc1ccc(-n2ncc3c(NCc4ccco4)ncnc32)cc1C,.,-62%,?,0.005µM*,.,1%
Cc1ccccc1C(=O)NC(=S)Nc1sc2c(c1C#N)CCC(C)C2 (configuration not stated),-21%,-8%,10µM*,-21%,?,-7%
O=C(c1cccc(S(=O)(=O)N2CCOCC2)c1)N(Cc1ccc(F)cc1)Cc1ccco1,.,-18%[10 µM],-12%,-4%,.,-4%
COc1cccc(/C=N/Nc2nc3ccccc3n3cnnc23)c1O,-7%,-42%[10 µM],?,8.9µM*,-6,-22%
CN(C)/C=C(\C#N)C(N)=C(C#N)C#N,.,8%,-3%,-3%,.,3%
N#Cc1c2n(c3c(=O)[nH]cnc13)CCCC2,-13%,12%,-6%,?,?,1%
Cc1ccc(-n2nc3c([n+]2[O-])CCc2c-3no[n+]2[O-])cc1,-9%,?,?,13µM*,-17,5%
Cc1n[nH]c(C)c1S(=O)(=O)N1CCCC(C(=O)NC2CCCCC2)C1 (configuration not stated),.,-8%,0%,16%[9.22 µM],.,7%
CCSc1nc2c(c(=O)[nH]1)C(c1ccc(C)cc1)C1=C(CCCC1=O)N2 (configuration not stated),.,.,4%,12%,.,5%
COC(=O)C=P(c1ccccc1)(c1ccccc1)c1ccccc1,-8%,-10%,13%,.,.,3%
Cc1cc(-c2n[nH]c(=S)o2)c(C)n1-c1ccccc1,-25%,-90%,3.5µM*,13%,?,-6%
NC(=O)CSc1nnc(-c2ccc([N+](=O)[O-])cc2)o1,.,-18%,0%,-9%,.,-4%
SMILES,HPGD inh,HTT ATP protect,ALDH1A1 inh,HttQ103 aggreg,PNC assembly inh,CBFb-RUNX1 inh
O=C(Nc1ccc2nc(-c3ccco3)[nH]c2c1)c1cccs1,?,-48%[10 µM],7.1µM*,0%,326,4%
N#CC(C#N)=C1C=C2C=C(N3CCCCCC3)CCC2CC1 (configuration not stated),-11%,-1%[10 µM],?,0.71µM*,-134*,12%
Cc1cc(C)cc(NC2=NCC(=O)N2Cc2ccccc2)c1,-7%,16%,1%,-6%,-5,-3%
COC(=O)c1cccc(-n2nnnc2SCC(=O)Nc2nc3c(s2)CCCC3)c1,20µM*,-11%,?,-12%,26,-4%
CC(=O)c1cc(C(=O)Nc2ccccc2C(=O)O)oc1C,?,-8%,0.71µM*,18%,-9,-1%
O=C(c1cn(-c2ccccc2)nc1-c1cccc(Br)c1)N1CCOCC1,.,-6%,25µM*,16%,.,3%
COC(=O)c1ccccc1NC(=O)CSc1nnnn1-c1ccc(C)cc1C,-19%,-13%[0.074 µM],?,17%[9.22 µM],-6,5%
O=C(Nc1ccc(Cl)c(Cl)c1)c1cccc(S(=O)(=O)NCc2cccnc2)c1,-1%,0%[10 µM],-8%,?,-8,-4%
CS(=O)(=O)NCC(c1cccnc1)N1CCN(c2ccccc2F)CC1 (configuration not stated),.,10%[10 µM],.,6%[9.22 µM],.,-2%
O=C(Cc1cccs1)NCc1ccc(F)cc1,25µM*,-20%[0.074 µM],8%,-4%,9,8%
CCOC(=O)C1CCN(c2c(C(=O)c3ccccc3)cnc3ccc(Cl)cc23)CC1,.,-25%,4.5µM*,?,.,-11%
O=C(C1CCC(CNS(=O)(=O)c2cccc3nsnc23)CC1)N1CC=C(c2ccccc2)CC1 (configuration not stated),16µM*,-36%,18µM*,8.9µM*,10,-1%
COC(=O)c1oc(-c2ccccc2)nc1C,.,12%[10 µM],0%,-3%,.,-4%
N#C/C(=C\c1ccc(C#N)cc1)C(=O)c1ccccc1,.,7%[10 µM],0.79µM*,-4%[9.22 µM],.,-1%
O=C(OC1C2CCC1C1CN(CCc3ccccc3)CC12)c1ccccc1 (configuration not stated),-5%,.,2%,26%,59,3%
Cc1cccc(C)c1N1CCN(C(=O)Cn2cncn2)CC1,.,-6%,13µM*,17%,.,3%
CS(=O)(=O)N(CC(=O)NCc1ccncc1)Cc1ccc(Cl)cc1,-9%,-21%,4%,0.63µM*,-24,3%
